Our source for the log2 fold change values is the supplement of paper PMC10849652.

Holding throughout (experiment): log2 fold change, soluble protein after heating vs DMSO (PISA); higher = thermal stabilisation; K562 lysate, 10 uM; active = over 0.2 and 3.5 SD of the protein, either way, in both replicates (recomputed)
Compound in test [1]: NCC(=O)Nc1ccc(-n2nc(C(F)(F)F)cc2-c2ccc3c(ccc4ccccc43)c2)cc1
In short, it runs like this: (§1)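 Log-two fold change in thermal stability relative to solvent controls is reported from duplicates. For each sample, crude K562 extract from dounce-homogenised pellets in PBS pH 7.4 with 1 mM MgCl2, at 1 mg/mL protein, was treated with 10 μM compound for 30 min. Aliquots heated for 3 min across 48°C-58°C were pooled, brought to 0.5% NP-40 at 4°C and cleared at 21,000xg for 90 min. The supernatant was quantified by TMTpro 16plex LC-MS/MS with channel sums equalised.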

Compound in test [2]: O=C(CCCCCCC(=O)Nc1ccccc1)NO [vorinostat]
In short, it runs like this: as §1

Compound in test [3]: O=C(O)c1ccc2c(c1)nc(Nc1cccc(Cl)c1)c1ccncc12 [silmitasertib]
An outline of the steps: as §1

Compound in test [4]: O=C1NC(=O)C(c2cnc3ccccn23)=C1c1cn2c3c(cc(F)cc13)CN(C(=O)N1CCCCC1)CC2
An outline of the steps:
as §1

Compound in test [5]: c1cn2cc(-c3ccc4cn[nH]c4c3)nc(Nc3ccc(N4CCOCC4)cc3)c2n1 [entospletinib]
An outline of the steps: as §1

About 8,800 targets were measured; listed, in parts, are those with a hit and a random draw of the rest. About 0.5% of all pairs of compound and target were hits. Unmarked numbers belong to inactive results.

Chain of UniProt Q9H6D7 (Q9H6D7 whole entry, looked up): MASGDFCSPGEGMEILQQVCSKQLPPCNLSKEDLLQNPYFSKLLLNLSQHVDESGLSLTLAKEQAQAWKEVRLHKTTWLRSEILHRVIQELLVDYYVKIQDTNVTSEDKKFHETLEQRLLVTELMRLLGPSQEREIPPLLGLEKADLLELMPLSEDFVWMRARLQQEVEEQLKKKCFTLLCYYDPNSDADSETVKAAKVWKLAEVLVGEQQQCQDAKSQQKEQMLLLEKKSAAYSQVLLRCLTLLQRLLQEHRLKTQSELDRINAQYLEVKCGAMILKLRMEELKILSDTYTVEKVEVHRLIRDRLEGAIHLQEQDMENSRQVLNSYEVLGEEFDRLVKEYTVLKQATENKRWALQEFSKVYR
Chain of UniProt Q92805 (Q92805 whole entry, looked up): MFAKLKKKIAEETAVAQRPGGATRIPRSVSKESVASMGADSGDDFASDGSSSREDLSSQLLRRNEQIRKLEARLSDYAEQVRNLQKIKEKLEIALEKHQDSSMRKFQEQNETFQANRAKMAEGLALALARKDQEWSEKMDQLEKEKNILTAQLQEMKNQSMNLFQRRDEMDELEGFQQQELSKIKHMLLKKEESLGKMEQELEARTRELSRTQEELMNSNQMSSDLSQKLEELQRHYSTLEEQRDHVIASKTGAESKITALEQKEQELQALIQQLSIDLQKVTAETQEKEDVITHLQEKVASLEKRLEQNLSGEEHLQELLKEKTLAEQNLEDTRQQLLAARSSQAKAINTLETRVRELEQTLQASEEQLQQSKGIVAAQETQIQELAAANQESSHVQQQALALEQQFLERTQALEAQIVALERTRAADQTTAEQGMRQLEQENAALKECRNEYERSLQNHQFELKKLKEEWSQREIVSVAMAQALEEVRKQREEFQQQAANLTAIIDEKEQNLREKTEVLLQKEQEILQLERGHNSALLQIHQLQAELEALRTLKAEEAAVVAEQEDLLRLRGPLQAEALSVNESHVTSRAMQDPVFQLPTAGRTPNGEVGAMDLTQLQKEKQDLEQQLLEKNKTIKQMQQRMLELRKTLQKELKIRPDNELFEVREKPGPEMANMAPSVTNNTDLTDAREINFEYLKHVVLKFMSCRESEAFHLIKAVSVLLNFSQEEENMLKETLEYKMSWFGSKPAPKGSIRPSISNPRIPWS
Chain of UniProt Q14145 (Q14145 whole entry, looked up): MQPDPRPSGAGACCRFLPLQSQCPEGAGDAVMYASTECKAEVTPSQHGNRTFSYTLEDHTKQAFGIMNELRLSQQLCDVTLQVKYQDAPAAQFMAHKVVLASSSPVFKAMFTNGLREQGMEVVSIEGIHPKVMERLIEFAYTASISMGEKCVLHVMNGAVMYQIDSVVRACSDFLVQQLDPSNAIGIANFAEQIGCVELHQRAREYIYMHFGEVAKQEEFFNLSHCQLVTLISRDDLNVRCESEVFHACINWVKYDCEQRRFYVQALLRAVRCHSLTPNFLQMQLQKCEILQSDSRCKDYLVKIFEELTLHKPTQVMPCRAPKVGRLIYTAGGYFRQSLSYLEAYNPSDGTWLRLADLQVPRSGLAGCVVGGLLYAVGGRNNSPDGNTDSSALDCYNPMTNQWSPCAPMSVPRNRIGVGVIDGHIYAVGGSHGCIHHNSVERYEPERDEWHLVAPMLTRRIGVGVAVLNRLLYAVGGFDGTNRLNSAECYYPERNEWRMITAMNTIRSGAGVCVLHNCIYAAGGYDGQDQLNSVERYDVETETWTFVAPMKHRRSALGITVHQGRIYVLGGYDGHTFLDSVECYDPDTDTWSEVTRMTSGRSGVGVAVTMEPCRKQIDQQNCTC
Chain of UniProt Q68CZ6 (Q68CZ6 whole entry, looked up): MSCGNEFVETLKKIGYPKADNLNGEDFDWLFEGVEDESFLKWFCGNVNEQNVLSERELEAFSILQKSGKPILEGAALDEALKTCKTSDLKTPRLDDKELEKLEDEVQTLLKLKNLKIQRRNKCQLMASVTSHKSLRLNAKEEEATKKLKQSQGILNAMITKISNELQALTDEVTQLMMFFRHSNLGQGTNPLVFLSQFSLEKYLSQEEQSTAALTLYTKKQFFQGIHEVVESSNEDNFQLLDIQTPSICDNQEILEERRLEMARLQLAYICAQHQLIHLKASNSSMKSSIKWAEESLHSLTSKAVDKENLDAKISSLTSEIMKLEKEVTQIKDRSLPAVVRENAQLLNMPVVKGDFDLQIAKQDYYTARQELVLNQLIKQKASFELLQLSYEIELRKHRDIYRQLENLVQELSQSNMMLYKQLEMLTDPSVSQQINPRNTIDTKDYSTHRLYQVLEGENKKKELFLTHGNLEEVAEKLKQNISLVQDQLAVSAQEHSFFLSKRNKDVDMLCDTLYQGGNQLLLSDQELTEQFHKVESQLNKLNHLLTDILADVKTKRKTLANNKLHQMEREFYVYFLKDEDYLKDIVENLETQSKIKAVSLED
Chain of UniProt Q5T447 (Q5T447 whole entry, looked up): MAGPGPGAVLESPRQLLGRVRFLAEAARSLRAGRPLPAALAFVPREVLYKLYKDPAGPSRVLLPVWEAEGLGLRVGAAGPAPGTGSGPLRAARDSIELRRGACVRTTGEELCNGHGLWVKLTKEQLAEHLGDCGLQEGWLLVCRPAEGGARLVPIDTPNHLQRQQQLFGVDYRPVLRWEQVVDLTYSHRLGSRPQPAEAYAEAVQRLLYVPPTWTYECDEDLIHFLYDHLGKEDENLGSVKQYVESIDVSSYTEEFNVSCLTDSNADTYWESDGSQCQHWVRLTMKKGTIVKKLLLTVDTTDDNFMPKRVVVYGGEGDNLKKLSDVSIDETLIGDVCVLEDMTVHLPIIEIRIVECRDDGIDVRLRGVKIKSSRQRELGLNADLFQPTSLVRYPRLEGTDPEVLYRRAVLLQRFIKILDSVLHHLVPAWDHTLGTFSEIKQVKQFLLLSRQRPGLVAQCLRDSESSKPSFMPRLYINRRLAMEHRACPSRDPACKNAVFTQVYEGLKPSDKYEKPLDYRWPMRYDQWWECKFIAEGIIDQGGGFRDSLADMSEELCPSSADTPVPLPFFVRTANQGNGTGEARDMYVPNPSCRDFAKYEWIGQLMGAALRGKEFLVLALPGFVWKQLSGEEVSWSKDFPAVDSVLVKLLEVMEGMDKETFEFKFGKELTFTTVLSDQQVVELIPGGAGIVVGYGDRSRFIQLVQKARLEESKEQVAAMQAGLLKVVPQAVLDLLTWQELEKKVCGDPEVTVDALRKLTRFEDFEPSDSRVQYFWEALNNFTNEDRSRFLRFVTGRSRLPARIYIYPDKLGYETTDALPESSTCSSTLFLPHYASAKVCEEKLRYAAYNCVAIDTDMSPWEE
Chain of UniProt Q9P2X3 (Q9P2X3 whole entry, looked up): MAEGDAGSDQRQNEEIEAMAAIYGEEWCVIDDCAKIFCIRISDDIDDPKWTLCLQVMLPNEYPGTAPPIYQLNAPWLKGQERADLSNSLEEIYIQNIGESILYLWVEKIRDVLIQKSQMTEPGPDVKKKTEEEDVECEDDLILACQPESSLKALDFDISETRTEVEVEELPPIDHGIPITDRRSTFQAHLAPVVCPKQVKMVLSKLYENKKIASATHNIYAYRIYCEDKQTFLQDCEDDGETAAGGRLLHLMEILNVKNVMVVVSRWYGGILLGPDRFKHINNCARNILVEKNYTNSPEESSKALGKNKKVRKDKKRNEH
Chain of UniProt Q13547 (Q13547 whole entry, looked up): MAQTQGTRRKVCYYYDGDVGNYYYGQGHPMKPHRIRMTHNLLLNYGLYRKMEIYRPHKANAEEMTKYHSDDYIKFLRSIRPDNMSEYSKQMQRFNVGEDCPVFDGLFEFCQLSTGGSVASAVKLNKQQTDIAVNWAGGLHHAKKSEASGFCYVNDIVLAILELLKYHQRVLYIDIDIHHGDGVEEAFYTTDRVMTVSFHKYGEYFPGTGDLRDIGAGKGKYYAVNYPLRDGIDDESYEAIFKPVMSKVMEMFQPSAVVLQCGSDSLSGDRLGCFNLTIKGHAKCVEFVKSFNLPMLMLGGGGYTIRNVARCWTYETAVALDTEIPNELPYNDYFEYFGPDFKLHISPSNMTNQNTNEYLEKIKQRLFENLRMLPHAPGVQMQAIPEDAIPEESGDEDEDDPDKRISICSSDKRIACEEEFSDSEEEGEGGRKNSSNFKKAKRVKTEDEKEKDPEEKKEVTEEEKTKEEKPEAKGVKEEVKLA

On to KEAP1 (UniProt Q14145), for which the log2 fold change was -0.019 in test [1]; -0.262 (active) in test [2]; -0.008 in test [3]; -0.022 in test [4]; 0.001 in test [5].

Take HAUS3 (UniProt Q68CZ6): the log2 fold change in test [1] is 0.007; in test [2], -0.618 (active); in test [3], -0.009; in test [4], 0.004; in test [5], 0.007.

In the case of IMPACT (UniProt Q9P2X3), the log2 fold change in test [1] was 0.019; in test [2], -0.125; in test [3], -0.096; in test [4], -0.082; in test [5] it was -0.027.

Consider HECTD3 (UniProt Q5T447), for which the log2 fold change in test [1] is -0.015; in test [2], -0.253 (active); in test [3], 0.109; in test [4], -0.02; in test [5] it was 0.022.

Regarding HDAC1 (UniProt Q13547), the log2 fold change in test [1] is 0.018; in test [2], 0.644 (active); in test [3] it was -0.008; in test [4] it was -0.015; in test [5] it was 0.008.

For the target INPP4A (UniProt Q96PE3), the log2 fold change in test [1] was 0.016; in test [2], -0.106; in test [3], 0.002; in test [4], -0.013; in test [5], 0.006.

For HAUS4 (UniProt Q9H6D7), the log2 fold change in test [1] is -0.022; in test [2], -0.255 (active); in test [3], 0.045; in test [4] it was -0.017; in test [5] it was -0.018.

For the target IMMT (UniProt C9J406), the log2 fold change in test [1] was -0.084; in test [2] it was 0.174; in test [3], 0.092; in test [4], -0.002; in test [5] it was -0.172.

As for GOLGA1 (UniProt Q92805), the log2 fold change was 0.048 in test [1]; 0.07 in test [2]; 0.01 in test [3]; -0.076 in test [4]; -0.014 in test [5].
